Here are results for four molecules from PubChem BioAssay (EPA / NIEHS).

Activity calls are given as the source filed them. How the source made its calls: active means hit-call score of the fitted dose curve at least 0.9, where 1 is the maximum; inactive means score below 0.9.

What all share (conditions): mRNA level, 48 h; actives raise or lower the signal
Read-out in experiment [1]: growth arrest and DNA damage 45 (GADD45B), GADD45B (gene 4616)
Description: LTEA_HepaRG_GADD45B: Life Technologies and Expression Analysis (LTEA) Assay for growth arrest and DNA damage 45 (GADD45B) using HepaRG (AID 2283461). The essentials:
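Differentiated HepaRG cells, plated 48 h then switched to serum-free induction medium, were exposed 48 h in duplicate to eight half-log concentrations from 100 uM in 0.5% DMSO; mRNA quantified by qRT-PCR, normalized to ACTB/GAPDH/POLR2A, bidirectional fit versus DMSO.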

Read-out in experiment [2]: ABC Transporter (ABCC3), ABCC3 (gene 8714)
The experiment is described as follows: LTEA_HepaRG_ABCC3: Life Technologies and Expression Analysis (LTEA) Assay for ABC Transporter (ABCC3) using HepaRG (AID 2283462). Put shortly: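 HepaRG cells in serum-free induction medium were exposed for 48 h in duplicate to 8-point half-log concentrations topping at 100 uM in 0.5% DMSO. ABCC3 mRNA was measured by qRT-PCR normalized to ACTB, GAPDH and POLR2A, with bidirectional fitting versus DMSO.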

Read-out in experiment [3]: ABC Transporter (ABCB11), ABCB11 (gene 8647)
The experiment is described as follows: LTEA_HepaRG_ABCB11: Life Technologies and Expression Analysis (LTEA) Assay for ABC Transporter (ABCB11) using HepaRG (AID 2283463). Put shortly: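 HepaRG, 48 h exposure, 8-pt half-log CRC top 100 uM, 0.5% DMSO vehicle, duplicates. Readout: TaqMan qRT-PCR of ABCB11 mRNA, housekeeping-normalized (ACTB/GAPDH/POLR2A). Bidirectional fit vs DMSO baseline.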

Read-out in experiment [4]: Broad substrate specificity ATP-binding cassette transporter ABCG2 (Homo sapiens) (UniProt Q9UNQ0)
Description: LTEA_HepaRG_ABCG2: Life Technologies and Expression Analysis (LTEA) Assay for ABC Transporter (ABCG2) using HepaRG (AID 2283465). Put shortly:
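HepaRG, 48 h exposure, 8-pt half-log series from 100 uM, 0.5% DMSO vehicle, duplicates. Readout: ABCG2 transcript by qRT-PCR (Fluidigm array), housekeeping-normalized; bidirectional curve fit relative to DMSO baseline.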

Read-out in experiment [5]: Peroxisomal acyl-coenzyme A oxidase 1 (ACOX1) gene, ACOX1 (gene 51)
Description: LTEA_HepaRG_ACOX1: Life Technologies and Expression Analysis (LTEA) Assay for Peroxisomal acyl-coenzyme A oxidase 1 (ACOX1) gene using HepaRG (AID 2283467). Put shortly: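 HepaRG, 48 h chemical exposure, 8-pt half-log series from 100 uM top, 0.5% DMSO vehicle, duplicates. Readout: ACOX1 mRNA by Fluidigm qRT-PCR, housekeeping-normalized; bidirectional fit vs DMSO baseline.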

Read-out in experiment [6]: Alkaline Phosphatase, Placental (ALPP) gene, ALPP (gene 250)
Description: LTEA_HepaRG_ALPP: Life Technologies and Expression Analysis (LTEA) Assay for Alkaline Phosphatase, Placental (ALPP) gene using HepaRG (AID 2283468). The essentials:
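Differentiated human HepaRG cells were plated and cultured 48 h, then exposed in duplicate for 48 h in serum-free induction medium to eight half-log concentrations from 100 uM in 0.5% DMSO. ALPP mRNA was measured by TaqMan qRT-PCR, normalized to ACTB, GAPDH, POLR2A.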

Read-out in experiment [7]: Bcl-2 (BAX) gene, BAX (gene 581)
The experiment is described as follows: LTEA_HepaRG_BAX: Life Technologies and Expression Analysis (LTEA) Assay for Bcl-2 (BAX) gene using HepaRG (AID 2283470). Put shortly: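 Cells were thawed, plated for 48 h, moved to serum-free induction medium and dosed for 48 h (highest concentration 100 uM, half-log steps, 0.5% DMSO). Total RNA was then analysed for BAX expression by qRT-PCR.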

Read-out in experiment [8]: adenosine kinase (ADK) gene, ADK (gene 132)
The experiment is described as follows: LTEA_HepaRG_ADK: Life Technologies and Expression Analysis (LTEA) Assay for adenosine kinase (ADK) gene using HepaRG (AID 2283471). Put shortly: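 ADK expression quantified by qRT-PCR, normalised to three housekeeping genes, after 48 h exposure of HepaRG cells to eight concentrations (top 100 uM, half-log steps, duplicate, 0.5% DMSO). Up- or down-regulation fitted relative to vehicle.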

Read-out in experiment [9]: Alpha-fetoprotein (AFP) gene, AFP (gene 174)
Description: LTEA_HepaRG_AFP: Life Technologies and Expression Analysis (LTEA) Assay for Alpha-fetoprotein (AFP) gene using HepaRG (AID 2283472). The essentials: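 Chemicals were tested on differentiated HepaRG cells for 48 hours at eight concentrations up to 100 uM, with 0.5% DMSO as vehicle. AFP expression was then quantified by qRT-PCR and analyzed for gain or loss relative to DMSO.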

Read-out in a further experiment: BCL2L11 (gene 10018)
The experiment is described as follows: LTEA_HepaRG_BCL2L11: Life Technologies and Expression Analysis (LTEA) Assay for Bcl-2 (BCL2L11) gene using HepaRG (AID 2283473). Put shortly: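 Differentiated human HepaRG cells in serum-free induction medium were exposed in duplicate for 48 h to eight concentrations (top 100 uM, half-log steps, 0.5% DMSO). BCL2L11 mRNA was quantified by TaqMan qRT-PCR, normalized to ACTB/GAPDH/POLR2A, bidirectional fit versus DMSO.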

Read-out in experiment [10]: Apolipoprotein A-V (APOA5) gene, APOA5 (gene 116519)
Description: LTEA_HepaRG_APOA5: Life Technologies and Expression Analysis (LTEA) Assay for Apolipoprotein A-V (APOA5) gene using HepaRG (AID 2283474). The essentials:
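Differentiated human HepaRG cells were exposed in duplicate for 48 h to eight half-log concentrations from 100 uM in 0.5% DMSO. APOA5 mRNA was quantified by TaqMan qRT-PCR, normalized to ACTB, GAPDH and POLR2A, and fitted bidirectionally against DMSO.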

Read-out in experiment [11]: Apoptosis regulator Bcl-2 (Homo sapiens) (UniProt P10415)
Description: LTEA_HepaRG_BCL2: Life Technologies and Expression Analysis (LTEA) Assay for Bcl-2 gene using HepaRG (AID 2283475). Put shortly:
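Plated human HepaRG cells are exposed to test chemicals for 48 h across eight concentrations from 100 uM downward in half-log steps (0.5% DMSO). BCL2 expression is then measured by qRT-PCR with housekeeping normalisation and fitted bidirectionally against vehicle.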

Read-out in experiment [12]: Bcl-2 (BID) gene, BID (gene 637)
Description: LTEA_HepaRG_BID: Life Technologies and Expression Analysis (LTEA) Assay for Bcl-2 (BID) gene using HepaRG (AID 2283476). Put shortly:
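Cells are plated, cultured 48 h, switched to serum-free induction medium, then dosed 48 h (100 uM top, half-log steps, 0.5% DMSO). RNA is isolated and BID expression read by qRT-PCR.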

Read-out in the next experiment: Caspase-3 (Homo sapiens) (UniProt P42574)
Description: LTEA_HepaRG_CASP3: Life Technologies and Expression Analysis (LTEA) Assay for cysteine-aspartic acid protease (CASP3) using HepaRG (AID 2283477). The essentials: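 Differentiated human HepaRG cells in serum-free induction medium were exposed 48 h to 8-point half-log concentrations from 100 uM (0.5% DMSO vehicle). CASP3 mRNA was measured by qRT-PCR, normalised to ACTB, GAPDH and POLR2A, with bidirectional fitting against DMSO.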

Read-out in experiment [13]: Cytochrome P450 (CYP24A1), CYP24A1 (gene 1591)
The experiment is described as follows: LTEA_HepaRG_CYP24A1: Life Technologies and Expression Analysis (LTEA) Assay for Cytochrome P450 (CYP24A1) using HepaRG (AID 2283478). The essentials: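 Differentiated HepaRG cells, pre-cultured 48 h, were exposed in duplicate for 48 h in serum-free induction medium to 8 half-log concentrations (top 100 uM, 0.5% DMSO). CYP24A1 mRNA was quantified by TaqMan qRT-PCR, normalized to ACTB/GAPDH/POLR2A, fitted bidirectionally versus DMSO.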

Read-out in experiment [14]: Cytochrome P450 (CYP1A2), CYP1A2 (gene 1544)
Description: LTEA_HepaRG_CYP1A2: Life Technologies and Expression Analysis (LTEA) Assay for Cytochrome P450 (CYP1A2) using HepaRG (AID 2283479). Put shortly:
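Differentiated human HepaRG cells in serum-free induction medium were exposed in duplicate for 48 h to 8-point half-log concentrations up to 100 uM in 0.5% DMSO. CYP1A2 mRNA measured by qRT-PCR, normalized to ACTB, GAPDH, POLR2A; bidirectional fit vs DMSO.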

Read-out in experiment [15]: cysteine-aspartic acid protease (CASP8), CASP8 (gene 841)
Description: LTEA_HepaRG_CASP8: Life Technologies and Expression Analysis (LTEA) Assay for cysteine-aspartic acid protease (CASP8) using HepaRG (AID 2283480). Put shortly: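 qRT-PCR readout of CASP8 mRNA, normalized to three housekeeping genes, after 48 h chemical exposure of HepaRG cells; 8-point half-log series, top 100 uM, 0.5% DMSO vehicle. Bidirectional curve fitting against DMSO baseline.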

Read-out in experiment [16]: ATP-citrate lyase (ACLY), ACLY (gene 47)
Description: LTEA_HepaRG_ACLY: Life Technologies and Expression Analysis (LTEA) Assay for ATP-citrate lyase (ACLY) using HepaRG (AID 2283466). The essentials:
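qRT-PCR readout of ACLY transcript after 48 h chemical treatment of HepaRG cells; expression normalized to three housekeeping genes. Eight-point half-log series, highest 100 uM, 0.5% DMSO vehicle. Gain or loss fitted against DMSO baseline.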

Read-out in experiment [17]: Bcl-2 (BAD) gene, BAD (gene 572)
The experiment is described as follows: LTEA_HepaRG_BAD: Life Technologies and Expression Analysis (LTEA) Assay for Bcl-2 (BAD) gene using HepaRG (AID 2283469). The essentials:
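HepaRG, 48 h exposure, 8-pt half-log curve from 100 uM in 0.5% DMSO, duplicates. Readout: TaqMan qRT-PCR for BAD mRNA, housekeeping-normalised (ACTB/GAPDH/POLR2A); gain or loss fitted against DMSO baseline.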

Read-out in experiment [18]: ABC Transporter (ABCC2), ABCC2 (gene 1244)
The experiment is described as follows: LTEA_HepaRG_ABCC2: Life Technologies and Expression Analysis (LTEA) Assay for ABC Transporter (ABCC2) using HepaRG (AID 2283464). The essentials: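 HepaRG cells were plated 48 h, switched to serum-free induction medium, then exposed in duplicate for 48 h to 8 concentrations (top 100 uM, half-log steps, 0.5% DMSO). ABCC2 mRNA was measured by qRT-PCR normalized to ACTB/GAPDH/POLR2A; bidirectional fitting versus DMSO.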

Chain of Caspase-3 (Homo sapiens) (P42574 whole entry, looked up): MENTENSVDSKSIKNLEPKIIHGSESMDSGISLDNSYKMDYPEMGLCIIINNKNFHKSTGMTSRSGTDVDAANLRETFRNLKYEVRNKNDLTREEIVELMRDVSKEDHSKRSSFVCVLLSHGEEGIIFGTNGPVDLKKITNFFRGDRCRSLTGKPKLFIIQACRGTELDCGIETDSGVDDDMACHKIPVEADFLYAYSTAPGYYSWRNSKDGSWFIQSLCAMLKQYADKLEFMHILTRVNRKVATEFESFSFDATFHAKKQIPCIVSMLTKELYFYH
Chain of Apoptosis regulator Bcl-2 (Homo sapiens) (P10415 whole entry, looked up): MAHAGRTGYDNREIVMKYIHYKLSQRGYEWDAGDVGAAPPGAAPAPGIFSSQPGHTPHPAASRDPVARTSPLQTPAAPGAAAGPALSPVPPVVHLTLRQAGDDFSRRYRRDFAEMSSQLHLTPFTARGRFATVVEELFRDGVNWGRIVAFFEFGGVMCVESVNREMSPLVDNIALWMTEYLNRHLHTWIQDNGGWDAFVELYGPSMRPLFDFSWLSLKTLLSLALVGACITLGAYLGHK
Chain of Broad substrate specificity ATP-binding cassette transporter ABCG2 (Homo sapiens) (Q9UNQ0 whole entry, looked up): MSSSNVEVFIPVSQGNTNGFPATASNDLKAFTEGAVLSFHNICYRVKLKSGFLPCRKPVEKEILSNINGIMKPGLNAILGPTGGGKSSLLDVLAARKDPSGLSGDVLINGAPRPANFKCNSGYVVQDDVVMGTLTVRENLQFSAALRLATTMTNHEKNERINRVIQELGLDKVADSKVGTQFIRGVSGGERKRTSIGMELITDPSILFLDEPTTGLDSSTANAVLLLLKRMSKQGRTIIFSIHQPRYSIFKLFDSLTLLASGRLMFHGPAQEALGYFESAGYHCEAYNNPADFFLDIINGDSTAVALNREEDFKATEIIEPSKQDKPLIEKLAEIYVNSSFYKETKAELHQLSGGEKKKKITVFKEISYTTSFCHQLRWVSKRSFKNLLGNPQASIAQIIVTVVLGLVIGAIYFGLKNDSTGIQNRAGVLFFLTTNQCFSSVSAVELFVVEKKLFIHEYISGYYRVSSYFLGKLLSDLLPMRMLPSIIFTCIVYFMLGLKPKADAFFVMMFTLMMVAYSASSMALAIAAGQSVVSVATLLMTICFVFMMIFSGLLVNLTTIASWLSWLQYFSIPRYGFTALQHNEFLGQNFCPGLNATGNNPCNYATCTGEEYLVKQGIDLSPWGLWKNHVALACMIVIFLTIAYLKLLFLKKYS

For the molecule `O=C(NO)C1(NS(=O)(=O)c2ccc(Oc3ccc(F)cc3)cc2)CCOCC1`, the molecule was classed as inactive (in experiment [1]; in [4]; in [5]; in experiment [7]; in experiment [8]; with BCL2L11 (gene 10018)). The result in [10], in experiment [11], in [12], in experiment [13], in [14] and in experiment [15] was inactive. The AC50 in [2] is 80.1 µM (active); in experiment [3] it was 82.8 µM (active); in experiment [6] it was 60.9 µM (active); in experiment [9] it was 70.2 µM (active); with Caspase-3 (Homo sapiens), 50 µM (active).

Consider `NC(=O)N1c2ccccc2C=Cc2ccccc21`, for which the result in experiment [1], in experiment [2], in [3], in experiment [4], in experiment [16] and in experiment [5] was inactive. In addition, the call (in experiment [6]; in experiment [7]; in experiment [8]; in [9]; with BCL2L11 (gene 10018); in experiment [11]) was inactive. Besides, the call (in experiment [12]; in the experiment with Caspase-3 (Homo sapiens); in experiment [13]; in experiment [14]; in [15]) was inactive.

In the case of `Cn1c(=O)c2[nH]cnc2n(C)c1=O`, the outcome in experiment [1], in experiment [2], in [3], in [4], in experiment [16] and in [5] was inactive. In addition, the molecule was called inactive (in [6]; in [17]; in experiment [7]; in experiment [8]; in experiment [9]; in the experiment with BCL2L11 (gene 10018)). The molecule was called inactive (in experiment [10]; in experiment [11]; with Caspase-3 (Homo sapiens); in experiment [13]; in experiment [14]; in [15]). The AC50 in experiment [12] was 0.312 µM (active).

Regarding `c1ccc2c(c1)-c1cccc3c1c-2cc1ccccc13`, the AC50 was 21 µM (active) in experiment [2]; 15.1 µM (active) in experiment [3]; 13.8 µM (active) in [18]; 3.88 µM (active) in [16]; 15.9 µM (active) in [5]; 17.2 µM (active) in [9]. Moreover, the half-maximal activity concentration (AC50) with BCL2L11 (gene 10018) is 12.5 µM (active); in [11] it was 6 µM (active); with Caspase-3 (Homo sapiens), 13.5 µM (active); in [14], 1.13 µM (active). Further, the outcome in experiment [4], in experiment [6], in experiment [17], in experiment [7], in experiment [12] and in experiment [13] was inactive.

What is called AC50 is the midpoint of the concentration-response curve, whichever way the signal moves.
